The text below walks through data of PubChem BioAssay (NCATS).

A short description of experiment [1]: Cell Viability - Hek293 (AID 427;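 active means compounds whose dose-response curve shows a full or clear partial loss of cell viability, called from curve shape rather than a numeric limit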;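 further: potency means the concentration at half of the fitted maximal effect; cells exposed to compound for 40 hours at 37 °C before reading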). The note with it: qHTS. In outline:
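AC50 values derive from Hill-modelled concentration-response of ATP-based luminescence, normalized between DMSO-only and 100 uM tamoxifen controls. Cells were exposed in complete culture medium for 40 hr at 37 °C before detection.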

A short description of experiment [2]: Cell Viability - NIH 3T3 (AID 541).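 Further: cells exposed to compound for 40 hours; plate controls were DMSO alone for no effect and tamoxifen positive control for full effect; nearly all actives have a fitted effect of over 25% in size.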 The note with it: NIH 3T3 cell viability, qHTS; activity change, negative = cytotoxicity: at 92.2 µM (top of the series). An outline of the steps: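 qHTS format; 40 hr compound exposure, 37 °C; CellTiter-Glo luminescence (cellular ATP) read-out after 20 min at RT. Decrease in ATP = cytotoxicity; AC50 from standard Hill fit.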

Experiment [3] can be described thus: Cellular Toxicity (caspase-3) BJ (AID 658). The settings on record: BJ fibroblasts, luminescence; Potency: caspase-3 activation; series mostly up to 91.7 µM. In outline: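 Plated BJ cells (1000/well) rested 5 hr, received compound for 16 hr at 37 °C, then Caspase-Glo 3/7 reagent for 1 hr at room temperature before luminescence reading.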
Experiment [4] in a line: Cellular Toxicity (caspase-3) MRC-5 (AID 659). The note with it: MRC-5 cells, luminescence, normalized: DMSO 0%, 10 µM staurosporine 100%; series mostly up to 91.7 µM. In outline:
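Apoptosis readout in MRC-5 cells: luciferase light generated after caspase 3/7 cleaves a peptide-aminoluciferin substrate, measured post 16 hr compound incubation at 37 °C.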

Experiment [5] addresses Cytochrome P450 3A4 (Homo sapiens) (UniProt P08684). The experiment in a line: qHTS Assay for Inhibitors and Substrates of Cytochrome P450 3A4 (AID 884). Further: nearly all actives have a fitted effect of over 50% in size. Further: potency means the concentration at half of the fitted maximal effect. The settings on record: recombinant CYP3A4, Luciferin-PPXE luminescence; series mostly up to 57.1 µM. An outline of the steps: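 Luminescent readout of luciferin produced by CYP3A4 (20 nM) dealkylation of Luciferin-PPXE, 25 uM (its KM). NADPH-driven reaction ran 60 min at RT after 10 min compound preincubation; data scaled to 57 uM ketoconazole as 100% inhibition.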

The target of experiment [6] is Glucocorticoid receptor (Homo sapiens) (UniProt P04150). The experiment in a line: qHTS assay for small molecule agonists of glucocorticoid receptor signaling (AID 588532; active means well fitted curve in the direction sought with a large enough effect in the signal ratio, with a control signal flat; the % refers to the signal ratio;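 further: 100% = dexamethasone at 0.1 µM and 0% = DMSO only wells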). The note with it: HeLa MMTV-bla, beta-lactamase ratio, agonist, 18 h; stronger effect = higher value; percent of dexamethasone control, DMSO zero. In outline: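 MMTV-bla HeLa, beta-lactamase reporter; medium with 1% charcoal/dextran-stripped FBS; cpds up to 92 uM, 18 h, 37 C; CCF4 readout 460/530 nm; Hill fit → EC50, efficacy vs 0.1 uM dexamethasone = 100%.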
Chain of Glucocorticoid receptor (Homo sapiens) (P04150 whole entry, looked up): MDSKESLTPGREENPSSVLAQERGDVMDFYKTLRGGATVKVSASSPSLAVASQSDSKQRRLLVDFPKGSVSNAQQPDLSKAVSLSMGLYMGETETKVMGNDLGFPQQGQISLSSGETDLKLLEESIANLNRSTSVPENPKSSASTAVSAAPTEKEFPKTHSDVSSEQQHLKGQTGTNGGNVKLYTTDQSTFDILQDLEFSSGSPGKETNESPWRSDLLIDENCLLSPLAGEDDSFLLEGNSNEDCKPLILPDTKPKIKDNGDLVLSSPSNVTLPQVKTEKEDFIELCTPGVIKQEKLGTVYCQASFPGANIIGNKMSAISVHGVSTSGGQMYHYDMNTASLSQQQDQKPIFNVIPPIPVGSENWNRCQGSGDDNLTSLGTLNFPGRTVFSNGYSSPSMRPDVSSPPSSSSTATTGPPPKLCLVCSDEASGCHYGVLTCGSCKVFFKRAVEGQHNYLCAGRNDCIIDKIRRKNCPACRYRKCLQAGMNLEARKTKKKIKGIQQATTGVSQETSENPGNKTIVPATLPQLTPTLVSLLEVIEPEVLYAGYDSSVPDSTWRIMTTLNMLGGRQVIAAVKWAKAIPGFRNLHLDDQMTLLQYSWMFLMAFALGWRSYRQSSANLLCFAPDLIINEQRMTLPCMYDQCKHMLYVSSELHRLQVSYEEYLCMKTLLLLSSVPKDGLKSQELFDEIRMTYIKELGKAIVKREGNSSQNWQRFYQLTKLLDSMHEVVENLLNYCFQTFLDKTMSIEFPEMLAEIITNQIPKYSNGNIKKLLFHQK

Experiment [7] deals with Vitamin D3 receptor (Homo sapiens) (UniProt P11473). The experiment in a line: qHTS assay for small molecule antagonists of vitamin D receptor signaling (AID 588541; calls by dose curve;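 further: receptor activated by calcitriol during compound treatment; on the % scale 0 is the no-effect control and ±100 the full control effect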). The note with it: HEK293T VDR-UAS-bla, beta-lactamase ratio, antagonist mode; series mostly up to 76.7 µM. In outline: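 VDR-UAS-bla HEK293T cells (2000/well, 2% charcoal-stripped FBS) were treated with titrated compounds plus 1-alpha,25-dihydroxyvitamin D3 (50 nM or 3 nM final) for 16 h at 37 C. CCF4 beta-lactamase fluorescence was read; Hill fits gave IC50.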
Chain of Vitamin D3 receptor (Homo sapiens) (P11473 whole entry, looked up): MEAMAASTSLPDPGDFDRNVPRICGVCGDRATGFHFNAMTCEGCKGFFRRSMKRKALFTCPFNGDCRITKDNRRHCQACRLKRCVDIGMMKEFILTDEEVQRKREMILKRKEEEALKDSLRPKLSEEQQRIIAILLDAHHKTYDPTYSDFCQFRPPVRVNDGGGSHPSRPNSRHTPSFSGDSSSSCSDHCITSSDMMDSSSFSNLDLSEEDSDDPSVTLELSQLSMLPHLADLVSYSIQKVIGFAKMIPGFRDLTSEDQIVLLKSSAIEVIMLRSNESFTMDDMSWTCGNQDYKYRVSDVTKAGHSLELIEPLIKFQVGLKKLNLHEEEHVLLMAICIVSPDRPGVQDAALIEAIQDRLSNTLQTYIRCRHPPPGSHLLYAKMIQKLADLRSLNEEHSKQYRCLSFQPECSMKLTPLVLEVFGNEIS

Experiment [8] shares this target. The experiment in a line: qHTS assay for small molecule agonists of vitamin D receptor signaling (AID 588543; calls by dose curve;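 further: 0% = DMSO basal and 100% = reference agonist control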). The settings on record: HEK293T VDR-UAS-bla, beta-lactamase ratio, 16 h; series mostly up to 76.8 µM. In outline: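 qHTS in agonist mode: compound titrations stimulate a VDR-driven β-lactamase reporter in HEK293T cells over 16 h at 37 °C. Response normalized to 50 nM 1α,25-dihydroxyvitamin D3 = 100%, DMSO = 0%; Hill fitting gives EC50 and maximal response.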

Experiment [9] addresses Thyroid hormone receptor beta (Homo sapiens) (UniProt P10828). The experiment in a line: qHTS assay for small molecule agonists of thyroid hormone receptor beta signaling (AID 588545; calls by dose curve). The note with it: TR-UAS-bla GripTite HEK 293, beta-lactamase ratio, agonist mode, 18 h; series mostly up to 76.7 µM. An outline of the steps: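 Agonist-mode beta-lactamase reporter assay, HEK 293 cells, 2% charcoal/dextran FBS; cells plated 4 hrs, compound 18 hrs at 37 C, CCF4 2 hrs RT. Normalized to 10 nM T3 (100%) and DMSO (0%); Hill fit gives EC50, efficacy.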

Experiment [10] addresses Voltage-gated inwardly rectifying potassium channel KCNH2 (Homo sapiens) (UniProt Q12809). The experiment is described as follows: qHTS Assay for Small Molecule Inhibitors of the Human hERG Channel Activity (AID 588834).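 Further: top concentration of the series differs between compounds; on the % scale 0 is the no-effect control and ±100 the full control effect; lower thallium flux fluorescence means stronger hERG block; nearly all actives have a fitted effect of over 50% in size.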 The note with it: U2OS BacMam hERG, FluxOR thallium flux fluorescence; series mostly up to 92.2 µM. In outline: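 Cells were infected with hERG-BacMam virus for 4 hrs at room temperature, grown overnight, then seeded at 2000/well. After dye loading and roughly 10 min compound treatment, thallium influx was triggered and fluorescence recorded.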

A short description of experiment [11]: qHTS assay for small molecule activators of the nuclear factor-kappa B (NF-kB) signaling pathway (AID 651749; active means well fitted activation curve with a large enough effect in the signal ratio; the % refers to the signal ratio; further: % of control where 0% means no effect). The note with it: NF-kB-bla ME-180 cells, beta-lactamase FRET ratio, 16 h; stronger effect = higher value. An outline of the steps: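 Beta-lactamase reporter expression, controlled by NF-kB response elements in ME-180 cells, was quantified fluorometrically via FRET disruption; cells at 2,000/well had been incubated with 23 nL test compound for 16 hr.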

The nature of experiment [12]: qHTS assay for small molecule disruptors of the mitochondrial membrane potential - 1 hr assay (AID 651754; calls by dose curve; further: on the % scale 0 is the no-effect control and ±100 the full control effect; nearly all actives have a fitted effect of over 35% in size). The note with it: series mostly up to 92.2 µM. In outline: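 Read-out: dye fluorescence at 490 nm ex/535 nm em (monomers) and 540 nm ex/590 nm em (aggregates) in HepG2 cells. Compound exposure 1 hr at 37C, followed by 30 min dye loading.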
The target of experiment [13] is Tumor necrosis factor (Homo sapiens) (UniProt P01375). The experiment in a line: qHTS assay to identify small molecules that stimulate Tumor Necrosis Factor-alpha (TNF-alpha) secretion (AID 651757; active means well fitted curve in the direction sought with a large enough effect in the signal ratio; the % refers to the signal ratio; further: 0% is about no effect). The settings on record: Human cells, HTRF 665/615 ratio; series mostly up to 92.2 µM. In outline: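 THP-1 cells, 3000/well; compound 17 hrs, 37 C; add cryptate/XL665 anti-TNF-alpha antibody pair; 3 hr RT; TR-FRET (HTRF) read of secreted TNF-alpha. Quantitative HTS format.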
Chain of Tumor necrosis factor (Homo sapiens) (P01375 whole entry, looked up): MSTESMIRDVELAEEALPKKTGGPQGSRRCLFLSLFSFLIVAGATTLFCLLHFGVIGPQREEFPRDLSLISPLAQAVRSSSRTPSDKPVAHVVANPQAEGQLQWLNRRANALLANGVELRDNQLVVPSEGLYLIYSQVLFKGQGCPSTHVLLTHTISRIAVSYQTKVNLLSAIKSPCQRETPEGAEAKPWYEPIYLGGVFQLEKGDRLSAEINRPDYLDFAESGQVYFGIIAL

Experiment [14] deals with Nuclear receptor ROR-gamma (Homo sapiens) (UniProt P51449). The experiment is described as follows: qHTS assay for small molecule antagonists of the retinoid-related orphan receptor gamma (ROR-gamma) signaling pathway (AID 651802).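 Further: CHO cells with doxycycline-induced ROR-gamma expression; luciferase reporter luminescence driven by ROR response element; on the % scale 0 is the no-effect control and ±100 the full control effect; nearly all actives have a fitted effect of over 60% in size.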 The note with it: ROR-gamma antagonist cell reporter assay; series mostly up to 92.2 µM. An outline of the steps: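 Luciferase read-out: ONE-Glo luminescence after 30 min at room temperature, following 16hr doxycycline induction at 37C, 5% CO2 of CHO cells with TET-inducible ROR and RORE-LUC reporter; decreased luminescence = reduced reporter activity.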
Chain of Nuclear receptor ROR-gamma (Homo sapiens) (P51449 whole entry, looked up): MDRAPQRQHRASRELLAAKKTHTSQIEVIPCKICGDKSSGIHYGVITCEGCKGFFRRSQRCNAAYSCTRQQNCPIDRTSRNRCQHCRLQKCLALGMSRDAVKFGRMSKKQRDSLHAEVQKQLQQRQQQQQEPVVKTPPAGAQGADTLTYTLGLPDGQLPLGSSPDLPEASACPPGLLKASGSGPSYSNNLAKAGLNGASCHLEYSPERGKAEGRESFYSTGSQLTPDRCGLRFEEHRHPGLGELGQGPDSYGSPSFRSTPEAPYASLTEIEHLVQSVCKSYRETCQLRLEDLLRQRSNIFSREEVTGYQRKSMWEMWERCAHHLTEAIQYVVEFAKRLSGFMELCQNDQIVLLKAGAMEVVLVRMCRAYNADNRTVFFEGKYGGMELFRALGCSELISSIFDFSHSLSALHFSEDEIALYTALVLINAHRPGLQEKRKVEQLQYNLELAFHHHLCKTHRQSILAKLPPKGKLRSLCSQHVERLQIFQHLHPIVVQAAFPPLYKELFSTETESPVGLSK

The nature of experiment [15]: Cell Viability - SH-SY5Y (AID 544).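 Further: cells exposed to compound for 40 hours; nearly all actives have a fitted effect of over 55% in size.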 Further: potency means the concentration at half of the fitted maximal effect.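 On viability change, negative = cytotoxic: 0% = DMSO alone and -100% = 100 µM tamoxifen.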 The settings on record: SH-SY5Y neuroblastoma cell viability; viability change, negative = cytotoxic: at 92.2 µM (top of the series). An outline of the steps:
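SH-SY5Y, 1500 cells/well, 5 hr pre-incubation 37 °C; cpd 40 hr 37 °C; CellTiter-Glo 20 min RT; luminescence (ATP) read. qHTS concentration-response, Hill fit → AC50. Tamoxifen, doxorubicin as positive controls.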

Experiment [16] in a line: qHTS assay for small molecule agonists of the antioxidant response element (ARE) signaling pathway (AID 651741; active means well fitted activation curve with a large enough effect in the signal ratio; the % refers to the signal ratio; further: potency means the concentration at half of the fitted maximal effect). The note with it: HepG2 ARE-bla reporter, beta-lactamase FRET ratio, 16 h; series mostly up to 96 µM. An outline of the steps:
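Beta-lactamase reporter expression driven by the antioxidant response element in HepG2 cells was detected by fluorescence with LiveBLAzer B/G FRET substrate (2 h, room temperature) following 16 h compound treatment at 37 C.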

Experiment [17] can be described thus: qHTS assay for small molecule antagonists of the retinoid-related orphan receptor gamma (ROR-gamma) signaling pathway - cell viability counter screen (AID 720652; active means well fitted curve in the direction sought with a large enough effect in the repeat runs; an effect the other way counts as inactive or inconclusive;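 further: CHO reporter cells with doxycycline-induced ROR-gamma expression; compound exposure lasted 16 hr before ATP read; on the % scale 0 is the no-effect control and ±100 the full control effect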). The settings on record: RORgamma reporter cell line viability counter screen; series mostly up to 92.2 µM. An outline of the steps: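 CHO RORE-LUC/TET-ROR line, 1,000 cells/well, 37 C 5% CO2 5 hr; cpd or DMSO + doxycycline induction, 16 hr. CellTiter-Glo, 30 min RT, luminescence = ATP content.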

Experiment [18] can be described thus: qHTS assay for small molecule activators of the human pregnane X receptor (PXR) signaling pathway (AID 720659; call rule not given here; further: 0% is about no effect). The note with it: DPX-2 HepG2 CYP3A4-luciferase, 24 h; series mostly up to 92.3 µM.
Experiment [19] in a line: qHTS assay for small molecule activators of the p53 signaling pathway (AID 651743; active means well fitted activation curve with a large enough effect in the signal ratio, not every such curve was filed as active; the % refers to the signal ratio; further: % of control where 0% means no effect). The note with it: HCT-116 p53RE-bla, beta-lactamase FRET ratio, 16 h; activation: stronger effect = higher value. In outline:
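Here HCT-116 cells with an integrated p53-responsive beta-lactamase gene were incubated with compounds (16 hours, 37 C) after a 5-hour plating period; beta-lactamase activity was detected as fluorescence intensity via B/G FRET substrate.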

Values without a mark were called inactive. Records with an inconclusive call do not appear. The source made the active and inactive calls. Unless noted, the call rests on the fitted dose curve; in most records, active means well fitted curve in the direction sought with a large enough effect; inconclusive means small, poorly fitted or top-dose-only effect, or another doubt; inactive means no such curve, though single readings can be large; an effect the other way counts as inactive or inconclusive.

Chain of Voltage-gated inwardly rectifying potassium channel KCNH2 (Homo sapiens) (Q12809 whole entry, looked up): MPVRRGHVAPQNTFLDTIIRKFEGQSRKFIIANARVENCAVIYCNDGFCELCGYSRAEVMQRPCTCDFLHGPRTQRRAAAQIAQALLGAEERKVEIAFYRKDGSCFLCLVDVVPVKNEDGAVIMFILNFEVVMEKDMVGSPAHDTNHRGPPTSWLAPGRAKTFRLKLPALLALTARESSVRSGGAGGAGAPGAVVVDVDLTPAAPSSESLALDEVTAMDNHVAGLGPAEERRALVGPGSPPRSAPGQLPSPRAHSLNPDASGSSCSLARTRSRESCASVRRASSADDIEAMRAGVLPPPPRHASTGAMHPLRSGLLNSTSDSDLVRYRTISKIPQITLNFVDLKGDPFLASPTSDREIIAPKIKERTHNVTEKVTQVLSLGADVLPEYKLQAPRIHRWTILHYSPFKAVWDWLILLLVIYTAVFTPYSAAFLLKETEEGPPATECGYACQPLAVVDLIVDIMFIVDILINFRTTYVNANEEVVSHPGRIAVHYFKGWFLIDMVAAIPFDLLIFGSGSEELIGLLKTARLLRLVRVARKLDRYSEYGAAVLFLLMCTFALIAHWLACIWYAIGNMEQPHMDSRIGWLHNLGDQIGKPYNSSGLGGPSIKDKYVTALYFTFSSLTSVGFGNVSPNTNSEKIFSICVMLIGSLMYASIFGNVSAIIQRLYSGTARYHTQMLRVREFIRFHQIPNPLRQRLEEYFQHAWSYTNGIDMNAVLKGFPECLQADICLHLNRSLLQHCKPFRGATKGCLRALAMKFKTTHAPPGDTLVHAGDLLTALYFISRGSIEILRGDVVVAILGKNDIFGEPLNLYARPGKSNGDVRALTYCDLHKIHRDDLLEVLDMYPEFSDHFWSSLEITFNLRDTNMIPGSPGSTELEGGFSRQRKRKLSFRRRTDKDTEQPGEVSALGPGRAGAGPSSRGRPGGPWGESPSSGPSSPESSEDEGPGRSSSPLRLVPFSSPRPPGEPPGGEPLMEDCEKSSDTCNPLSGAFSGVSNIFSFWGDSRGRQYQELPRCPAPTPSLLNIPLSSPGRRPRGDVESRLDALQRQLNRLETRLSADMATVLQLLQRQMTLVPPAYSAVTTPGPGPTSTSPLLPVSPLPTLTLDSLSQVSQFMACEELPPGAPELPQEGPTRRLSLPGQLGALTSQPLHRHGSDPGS
Chain of Cytochrome P450 3A4 (Homo sapiens) (P08684 whole entry, looked up): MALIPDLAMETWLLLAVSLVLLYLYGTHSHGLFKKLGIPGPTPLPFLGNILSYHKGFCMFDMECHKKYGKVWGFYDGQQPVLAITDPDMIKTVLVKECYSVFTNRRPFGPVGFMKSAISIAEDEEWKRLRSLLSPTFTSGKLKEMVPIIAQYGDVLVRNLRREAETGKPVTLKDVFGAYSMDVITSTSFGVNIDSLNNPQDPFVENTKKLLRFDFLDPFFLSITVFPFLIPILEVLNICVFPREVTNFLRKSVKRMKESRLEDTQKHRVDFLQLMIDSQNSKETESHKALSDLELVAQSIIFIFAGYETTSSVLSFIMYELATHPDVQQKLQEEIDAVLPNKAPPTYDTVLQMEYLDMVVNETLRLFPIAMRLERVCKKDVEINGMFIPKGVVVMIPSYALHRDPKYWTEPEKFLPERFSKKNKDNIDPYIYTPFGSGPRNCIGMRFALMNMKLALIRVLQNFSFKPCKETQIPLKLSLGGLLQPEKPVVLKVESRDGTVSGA
Chain of Thyroid hormone receptor beta (Homo sapiens) (P10828 whole entry, looked up): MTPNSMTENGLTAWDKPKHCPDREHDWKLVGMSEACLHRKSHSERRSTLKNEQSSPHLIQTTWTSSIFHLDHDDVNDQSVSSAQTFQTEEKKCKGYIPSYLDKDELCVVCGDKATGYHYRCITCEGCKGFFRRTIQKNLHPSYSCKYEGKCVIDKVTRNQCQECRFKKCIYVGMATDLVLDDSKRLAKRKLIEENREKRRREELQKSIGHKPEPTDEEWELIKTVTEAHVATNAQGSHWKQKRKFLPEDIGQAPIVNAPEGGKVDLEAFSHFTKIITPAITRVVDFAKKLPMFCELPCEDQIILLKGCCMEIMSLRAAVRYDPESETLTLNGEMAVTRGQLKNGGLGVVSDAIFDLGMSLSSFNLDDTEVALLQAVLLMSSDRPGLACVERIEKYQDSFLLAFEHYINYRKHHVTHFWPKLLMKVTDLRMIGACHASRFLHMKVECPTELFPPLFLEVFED

As to `Clc1nc2ccccc2nc1Cl`, the Potency in experiment [1] is over 92 µM. In experiment [2], the activity change, negative = cytotoxicity was -143% (active). Moreover, the Potency entry in experiment [3], in experiment [5], in [7], in [8], in [9] and in experiment [10] was “inactive” in each case. Moreover, the Potency entry in experiment [12], in experiment [13] and in [14] was “inactive” in each case. Also, the call in experiment [4] was inactive. Also, the activation in experiment [6] was 3.19%; in [11] it was -0.675%.

For the compound `O=C(OCC1CO1)C1CCCCC1C(=O)OCC1CO1` (configuration not stated), the activity change, negative = cytotoxicity in [2] was -15%. The figures for the Potency in [15] and in [16] were 25.1 µM (active) and 42.2 µM (active), respectively. For the same compound, the activation in experiment [6] is 2.8%. Besides, the Potency result in experiment [10], in [12], in experiment [13], in [14] and in [17] was “inactive” each time. Besides, in [18], the result was inactive.

Take `O=CC(=O)c1ccccc1`: the Potency in experiment [1] was over 92 µM. In addition, the Potency entry in experiment [15], in experiment [5], in experiment [7], in experiment [8], in experiment [10] and in experiment [12] was “inactive” each time. For the same compound, the Potency result in experiment [13] and in [17] was “inactive” throughout. Moreover, the activation is -5.46% in experiment [6], -5.31% in experiment [19] and -1.11% in experiment [11]. For the same compound, the call in experiment [18] was inactive.

Turning to `Cc1cc2nc(N)sc2cc1C`, the Potency in [1] was over 92 µM; in experiment [5], 15.8 µM (active). Moreover, the Potency entry in [15], in [7], in [8], in [9], in [10] and in experiment [12] was “inactive” in each case. The Potency result in experiment [13], in experiment [14] and in [17] was “inactive” each time. Moreover, the compound was classed as inactive in experiment [4]. The activation in experiment [6] is -1.47%; in experiment [19], -2.08%; in experiment [11] it was -0.263%.
